Source: PubChem
GPR151 activ = activators of human GPR151; Q8TDV0; PathHunter beta-arrestin GPR151 cells, luminescence; activation, % at 11.2 µM; 1% of 650,000 active; in the data active means activation above about 4.9%;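 further: 0% = median of compound wells and 100% = cells with positive control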
FBW7 activator = human FBW7 E3 ligase activation, primary screen; Q969H0; AlphaScreen FBW7–phospho-cyclin E peptide binding, activator screen; normalized activity (activation), % at 26.1 µM; 0.13% of 650,000 active; AID 1259310; in the data active means normalized activity above about 1.9%;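 further: purified mutant Fbw7 with reduced substrate affinity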
TEAD-YAP inh = TEAD-YAP interaction inhibition; HEK-TIYL cells, TEAD-Gal4/YAP UAS-luciferase luminescence; inhibition, % at 9.12 µM; 1.4% of 640,000 active; in the data active means inhibition above about 32%;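 further: 0% = median of test compound wells and 100% = reference inhibitor wells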
MITF primary = human MITF inhibition, primary screen | AlphaScreen MITF homodimerization, bead proximity signal | inhibition, % at 2.6 µM | 0.91% of 650,000 active | O75030 | AID 1259374; in the data active means inhibition above about 50%;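 further: 0% = vehicle wells with protein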
Target sequence (O75030 whole entry, looked up): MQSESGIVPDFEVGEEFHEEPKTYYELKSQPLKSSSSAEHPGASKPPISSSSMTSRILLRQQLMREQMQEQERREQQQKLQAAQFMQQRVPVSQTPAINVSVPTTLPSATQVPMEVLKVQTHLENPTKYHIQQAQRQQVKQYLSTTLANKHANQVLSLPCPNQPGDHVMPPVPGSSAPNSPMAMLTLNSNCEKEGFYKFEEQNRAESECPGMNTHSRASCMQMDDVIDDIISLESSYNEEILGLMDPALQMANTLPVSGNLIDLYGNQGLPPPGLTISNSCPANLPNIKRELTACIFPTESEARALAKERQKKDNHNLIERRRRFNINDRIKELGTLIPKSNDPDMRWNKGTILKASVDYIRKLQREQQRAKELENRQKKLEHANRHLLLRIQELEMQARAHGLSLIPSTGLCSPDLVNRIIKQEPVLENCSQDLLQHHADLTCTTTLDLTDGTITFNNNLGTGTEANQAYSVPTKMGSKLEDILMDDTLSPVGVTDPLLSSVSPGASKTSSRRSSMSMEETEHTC
MITF confirm = human MITF inhibition, confirmation. shares compounds with MITF primary. inhibition, % at 2.6 µM. AlphaScreen MITF homodimerization, biotin/His-MITF beads. 16% of 4,700 active;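 active means inhibition above a cutoff derived from the DMSO control wells, cut at about 28% in these data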;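 further: 0% = MITF dimer wells with DMSO only; inhibitors lower the bead chemiluminescence by keeping MITF from dimerizing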
AS interf DR = AlphaScreen optical interference, dose response counter-screen; 6% of 480 active; AlphaScreen optical interference counterscreen, cell-free; shares compounds with MITF primary; IC50, µM; call rule not given here
AS interf ctr = optically interferes with AlphaScreen signal. shares compounds with MITF primary. LysRS AlphaScreen counterscreen, signal interference, triplicate. inhibition, % at 2.6 µM. 7.6% of 4,700 active;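 active means inhibition above a cutoff derived from the DMSO control wells, cut at about 30% in these data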
The depositor's hits bear a star; · = no result shown. An excerpt weighted towards active compounds, which were near 3.5% of everything screened.

SMILES	GPR151 activ	FBW7 activator	TEAD-YAP inh	MITF primary	MITF confirm	AS interf ctr	others
O=C1NC(=O)N(Cc2ccco2)C(=O)/C1=C\c1ccc(-c2ccc(Cl)c(C(=O)O)c2)o1	0.0	-0.6	1.3	20.9	·	·
Cc1cccc(CN2CCN(Cc3ccccc3C)CC2)c1	0.5	-0.1	-6.2	64.3*	-2.6	-4.1
COc1cccc(CN2CCN(Cc3ccc(Cl)cc3)CC2)c1	3.5	0.0	-19.2	79.2*	17.3	17.1
CN1CCN(Cc2ccc([N+](=O)[O-])s2)CC1	2.6	0.1	-2.2	56.0*	6.5	12.1
CCN(CC)c1ncnc2c1ncn2[C@@H]1O[C@H](COP(=O)(O)OP(=O)(O)C(Br)(Br)P(=O)(O)O)C(O)[C@@H]1O (stereo not given in full)	2.7	0.4	·	73.0*	88.2*	-23.2	AS interf DR=>6.48
C=CCN1C(=O)C2(C(C(=O)OC)=C(N)OC(CC(=O)OC)=C2C(=O)OC)c2ccccc21 (stereo not given)	2.8	0.1	-6.9	1.5	·	·
N#Cc1ccc(NC(=O)COc2ncnc3ccccc23)cc1Cl	0.7	-0.1	-0.2	4.3	·	·
COc1ccc(CN2CCN(Cc3ccccc3C)CC2)cc1	0.8	-0.1	-6.6	74.9*	-2.6	10.1
Cc1cccc(OCC(O)CNC2CN3CCC2CC3)c1 (stereo not given)	-0.3	-0.1	5.0	23.4	·	·
CCNC(=O)N1CCN(Cc2cccc(Cl)n2)CC1	-0.9	0.0	-6.1	-2.0	·	·
COc1ccc(CN2CCN(Cc3ccc(F)cc3)CC2)cc1	0.2	-0.2	-0.7	77.9*	0.3	12.4
O=C(c1ccncc1)N1CCN(C2CC3CCC2C3)CC1 (stereo not given)	2.1	-0.1	-3.6	63.6*	0.6	14.0
O=C1CC(=O)N(c2ccc(Br)cc2)C(=O)N1	-1.4	-0.1	-4.5	-0.5	·	·
Clc1ccc(CN2CCN(Cc3cccc(Cl)c3)CC2)cc1	-0.1	-0.2	-2.1	71.1*	17.0	16.9
N#Cc1ccc(CN2CCN(c3ccccc3F)CC2)cc1	-1.4	0.6	9.0	36.1	·	·
Cc1cccc(CN2CCN(Cc3ccccc3F)CC2)c1	-0.7	-0.2	-2.0	79.3*	9.5	12.0
CCOc1ccc(CN(CCc2ccc3c(c2)OCO3)Cc2ccc([N+](=O)[O-])cc2)cc1	-2.9	0.1	3.0	54.1*	0.6	15.3
OCCN1CCN(Cc2ccccc2Br)CC1	-0.4	0.0	1.9	35.0	·	·
CCOc1cccc(OCC)c2c(C)nc(C)c1-2	1.8	0.0	8.2	76.4*	81.9*	-2.4
CC(=O)N(Cc1ccco1)C1CCN(Cc2ccncc2)CC1	0.6	0.1	3.8	22.1	·	·
CCOc1ccc(CN(CCc2ccc3c(c2)OCO3)Cc2ccccc2)cc1	1.8	0.2	-3.5	15.1	·	·
COc1ccc2[nH]c(C)c(CCNCc3cccc(OC)c3OC)c2c1	0.7	0.1	12.6	51.9*	3.1	6.1
CCC(C)N1CCN(Cc2ccccc2C)CC1 (stereo not given)	-0.1	-0.1	2.8	83.2*	15.0	20.6
CCOc1cc(CN2CCN(CCO)CC2)ccc1OC	-0.6	0.9	5.3	8.3	·	·
CN1CCN(c2nc(C(F)(F)F)ccc2C#N)CC1	0.7	-0.1	-4.7	12.7	·	·
SMILES	GPR151 activ	FBW7 activator	TEAD-YAP inh	MITF primary	MITF confirm	AS interf ctr	others
Fc1ccc(CN2CCN(Cc3ccc(F)cc3)CC2)cc1	-0.5	0.1	4.5	74.5*	8.9	-7.3
Cc1ccc(N2CCN(Cc3ccccc3[N+](=O)[O-])CC2)cc1	-0.3	-0.3	-9.8	6.5	·	·
Cc1nnc(NC(=O)C(C)Br)s1 (stereo not given)	-1.4	0.5	17.1	20.1	·	·
C=CCN1C(=O)C2(C(C(=O)OC)=C(N)Oc3cc(C)n(CCOC)c(=O)c32)c2ccccc21 (stereo not given)	-0.1	0.1	2.4	6.2	·	·
O=[N+]([O-])c1ccc(CN2CCN(Cc3ccccc3)CC2)cc1	-0.8	-0.1	-2.9	57.2*	2.6	11.3
CN(N=O)c1cc(O)ccc1O	1.5	-0.3	7.0	77.7*	62.2*	-19.4	AS interf DR=>6.48
Cc1noc(C)c1CC(=O)N1CCCC(N2CCOCC2)C1 (stereo not given)	0.8	0.0	2.2	-0.5	·	·
CC1(C)C(c2ccccn2)=[N+]([O-])C(c2cccnc2)N1O (stereo not given)	-0.5	0.3	4.9	24.0	·	·
Cc1cccc(CN2CCN(C(=O)COc3ccc(Br)cc3)CC2)c1	1.2	0.1	13.9	39.7	·	·
Cc1ccc(NC(=O)CN2CC(c3ccccc3)CC2=O)cc1 (stereo not given)	0.8	0.0	-6.9	2.5	·	·
CCC(C)N1CCN(Cc2ccccc2Br)CC1 (stereo not given)	-1.1	0.4	9.5	82.8*	10.3	8.7
O=C(Cc1ccccc1)N1CCN(Cc2cccnc2)CC1	0.0	-0.2	0.9	68.7*	-1.1	-3.1
CCN1CCN(Cc2ccc(NC(=O)CCc3nc(C4=CCN(C)CC4)no3)cc2)CC1	0.4	3.9*	4.5	58.6*	63.1*	41.5*
O=C(c1ccccc1Cl)c1cc(Br)ccc1NC(=O)c1c(F)cccc1F	0.5	0.1	10.4	-0.7	·	·
O=C(Cc1ccccc1)N1CCN(Cc2ccccc2Cl)CC1	0.5	0.0	13.5	57.1*	-6.5	-0.1
CCN1CCN(c2ccc(Cl)cc2N)CC1	-0.9	-0.2	-1.7	-6.1	·	·
COc1ccc(CN2CCN(Cc3ccccc3Br)CC2)cc1Br	0.0	0.0	-6.7	74.9*	4.3	1.7
CCN(CC)S(=O)(=O)c1ccc(NC(=O)CCc2nc(C3=CCN(C)CC3)no2)cc1	-1.6	-0.1	12.0	82.8*	94.1*	65.8*
Cc1cc(C)c(C2=NNC(O)(C(F)(F)F)C2)c(=O)[nH]1 (stereo not given)	-0.6	0.0	-6.7	15.3	·	·
CCOc1cccc(OCC)c2c(C)[n+](C)c(C)c1-2	-0.4	0.0	-34.0	73.5*	79.3*	3.4	AS interf DR=>5.15
CSc1ccc(CN2CCN(Cc3ccccc3)CC2)cc1	1.4	-0.6	5.0	53.8*	8.3	2.0
O=C(Nc1ccccc1C(F)(F)F)N1CCC2(CC1)OCCO2	0.8	-0.1	0.6	-10.0	·	·
Cc1cccc(CN2CCN(Cc3ccccc3[N+](=O)[O-])CC2)c1	3.9	-0.3	-4.1	64.0*	13.0	-1.8
CCOC(=O)C1=C(N)Oc2c(c(=O)oc3ccccc23)C1c1ccc(Cl)c(Cl)c1 (stereo not given)	-0.3	0.1	5.5	4.4	·	·
CC(C)N1CCN(Cc2ccccc2Br)CC1	1.9	-0.1	-2.0	51.1*	-0.1	-3.5
SMILES	GPR151 activ	FBW7 activator	TEAD-YAP inh	MITF primary	MITF confirm	AS interf ctr	others
CCOC(=O)/C(SP(=S)(OCC)OCC)=C(/C)Nc1ccccc1N	-2.0	-0.2	-57.3	4.7	·	·
COc1cccc(CN2CCN(Cc3ccc(F)cc3)CC2)c1	-1.1	-0.2	-18.4	72.1*	9.8	13.8
O=C1CSC(c2ccc(Br)cc2)c2c(-c3ccccc3)nn(-c3ccccc3)c2N1 (stereo not given)	0.6	-0.2	-6.2	-13.4	·	·
COc1ccccc1OCCCn1c(C)c(C=O)c2ccccc21	1.8	-0.3	-0.2	-11.4	·	·
COc1ccccc1OCC(=O)N1CCN(Cc2nc3ccccc3[nH]2)CC1	2.9	-0.5	-12.9	75.2*	7.6	21.8
CN(C)c1ccc2c(c1)N=C(c1cccs1)OP2(=S)N1CCCC1 (stereo not given)	-1.4	0.2	4.2	24.7	·	·
CN1CC=C(c2noc(CCC(=O)Nc3ccc(Cl)cc3)n2)CC1	1.2	0.0	-1.5	72.6*	67.8*	46.1*
Cc1ccc(OCC(=O)N2CCN(Cc3cccc(C)c3)CC2)cc1	0.5	0.0	7.6	51.2*	1.4	2.6
CCc1ccc(NC(=O)CCc2nc(C3=CCN(C)CC3)no2)cc1	-1.5	0.5	5.7	65.0*	48.2*	19.0	AS interf DR=>6.48
